Screening data deposited in PubChem by several laboratories.
Compounds with a hit are over-represented: about 3% of the library has one in this group of screens.
MITF TRPM1 inh = reduces MITF-dependent TRPM1 promoter luciferase signal | inhibition, % at 12.5 µM | SK-MEL-5 TRPM1 promoter luciferase, 24 h | 0.83% of 330,000 active;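 active = mean inhibition across replicates of 60% or more, whatever share of single replicates reaches that level; inconclusive = some that reach 60%, reason not given; inactive = mean inhibition across replicates below 60%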
HIF-2a block = inhibitors of HIF-2a | 786-0 RCC cells HIF-2a reporter, luciferase luminescence, overnight | inhibition, % at 18.8 µM | 0.72% of 360,000 active;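 active = inhibition of the luminescence signal of 40% or more relative to plate controls, in a single-dose primary screen at 18.75 µM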
Peg3 promoter = inhibitors of Peg3 promoter | HeLa PEG-Prom luciferase reporter, luminescence, overnight | 1.7% of 360,000 active | inhibition, % at 20 µM;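 active = inhibition of at least 50% at 20 µM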
ABHD5 PLIN5 PPI = ABHD5-PLIN5 protein interaction inhibition | Q00G26+Q8WTS1 | Split G. princeps luciferase complementation, luminescence, 4 h | inhibition, % at 4 µM | 0.78% of 360,000 active;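 active = inhibition above the mean inhibition across every tested compound plus 3 SD, cut at about 22% in these data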;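 note: 0% = DMSO only wells and the 100% control is not disclosed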
KKLEB tox = counter-screen for CF NF-kB inhibitors: cytotoxicity. 0.36% of 360,000 active. activity change (cytotoxicity), % at 5 µM. KKLEB CF airway cells viability, ATPlite luminescence, overnight; active compounds read low; cells stimulated with P. aeruginosa culture filtrate;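 active = corrected activity change at or below -50% at 5 µM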
CF NFkB block = inhibitors of cystic fibrosis induced NF-kB; KKLEB NF-kB-GFP reporter, PAF-induced, GFP fluorescence overnight; 0.86% of 360,000 active; AID 588850; inhibition, % at 5 µM;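 active = at least 50% inhibition at 5 µM, scaled per plate between neutral and stimulator controls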;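 note: PAF is a Pseudomonas aeruginosa culture filtrate used as stimulus; plate controls were PAF-stimulated DMSO wells for no effect and unstimulated DMSO wells for full effect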
Mdm2 MdmX conf = Mdm2/MdmX (human) interaction inhibition, confirmed | AID 504601 | SaOS-2 split-luciferase Mdm2/MdmX complementation, luminescence | inhibition, % at 8 µM | shares compounds with HIF-2a block | 99% of 740 active;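 active = mean inhibition of the luminescence signal across two replicates at or above 26 percent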
Target sequence (O15151 whole entry, looked up): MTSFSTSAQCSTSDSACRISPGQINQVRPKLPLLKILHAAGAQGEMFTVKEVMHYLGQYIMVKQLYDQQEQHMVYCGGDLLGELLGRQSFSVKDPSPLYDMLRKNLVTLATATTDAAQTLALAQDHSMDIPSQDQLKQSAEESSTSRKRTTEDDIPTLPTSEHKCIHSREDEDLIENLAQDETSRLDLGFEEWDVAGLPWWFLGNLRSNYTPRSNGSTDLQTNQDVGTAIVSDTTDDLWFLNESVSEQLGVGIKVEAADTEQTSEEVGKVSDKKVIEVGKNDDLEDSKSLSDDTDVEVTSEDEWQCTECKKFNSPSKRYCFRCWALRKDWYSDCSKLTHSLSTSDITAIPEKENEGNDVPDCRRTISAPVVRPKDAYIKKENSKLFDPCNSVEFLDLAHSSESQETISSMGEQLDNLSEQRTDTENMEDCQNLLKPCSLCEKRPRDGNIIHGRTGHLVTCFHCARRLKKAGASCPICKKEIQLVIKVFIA
Target sequence (Q00987 whole entry, looked up): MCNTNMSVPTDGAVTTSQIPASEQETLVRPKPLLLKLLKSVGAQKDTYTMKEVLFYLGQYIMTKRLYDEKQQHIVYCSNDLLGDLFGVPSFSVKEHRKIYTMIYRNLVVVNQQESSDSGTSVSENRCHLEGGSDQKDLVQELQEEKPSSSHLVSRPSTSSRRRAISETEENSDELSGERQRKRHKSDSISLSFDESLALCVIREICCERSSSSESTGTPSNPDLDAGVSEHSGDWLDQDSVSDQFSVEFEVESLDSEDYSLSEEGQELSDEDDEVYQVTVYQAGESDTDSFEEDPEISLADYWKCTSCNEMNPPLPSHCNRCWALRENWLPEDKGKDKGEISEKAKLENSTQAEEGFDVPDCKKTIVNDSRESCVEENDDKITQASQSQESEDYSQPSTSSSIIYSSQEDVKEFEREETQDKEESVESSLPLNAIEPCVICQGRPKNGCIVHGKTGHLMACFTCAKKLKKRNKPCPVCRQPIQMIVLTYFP
HIF-2a conf = confirmation of HIF-2a inhibitors; inhibition, % at 18.8 µM; 786-0 RCC cells, HIF-2a luciferase reporter luminescence, overnight; AID 651580; 56% of 1,800 active; shares compounds with HIF-2a block;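 active = mean inhibition across four replicates of at least 40 percent at the single tested concentration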
HIF-1a counter = inhibits HIF-1a reporter, a counter-screen for HIF-2a inhibitors | MiaPaCa-2 HIF-1a luciferase reporter, desferoxamine, overnight | shares compounds with HIF-2a block | inhibition, % at 18.8 µM | 72% of 1,800 active;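 active = mean inhibition of the reporter signal across four replicates at the single tested dose of 50% or more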
* = called active by the depositor; ? = inconclusive; / = not tested or not shown.

SMILES | MITF TRPM1 inh | HIF-2a block | Peg3 promoter | ABHD5 PLIN5 PPI | KKLEB tox | CF NFkB block | HIF-2a conf | HIF-1a counter | others
COc1cccc(CNC(=O)N2CCN(S(=O)(=O)c3ccc(C)cc3)CC2)c1 | 9 | 6 | -1 | -11 | -4 | 4 | / | /
Cc1onc(-c2ccccc2Cl)c1C(=O)Nc1ncn[nH]1 | -1 | 17 | 2 | 2 | -1 | 10 | / | /
C=C1C(=O)O[C@@H]2C[C@@H](C)[C@@H]3C=CC(=O)[C@@]3(C)[C@@H](OC(C)=O)[C@H]12 | / | / | / | / | / | / | / | / | Mdm2 MdmX conf=102*
O=[N+]([O-])c1ccc(O)c(-c2nc(-c3ccccc3)c(-c3cccs3)[nH]2)c1 | 27 | -4 | 34 | -5 | -60* | 62* | / | / | Mdm2 MdmX conf=95*
Cc1cccc(NC(=O)c2cccc(NC(=O)c3ccco3)c2)c1 | -2 | -50 | -38 | 0 | -20 | 9 | / | /
Cc1ccc2c(c1)=N/C(=N\c1[nH]c(O)c3ccccc13)N=2 | / | 76* | 90* | 4 | 0 | 37 | -88 | 95*
COc1ccc(C2c3c(ncn(CCCO)c3=N)Oc3ccc4ccccc4c32)cc1OC (stereo not given) | / | 7 | 23 | 4 | -6 | 7 | / | /
C=C1C(=O)C=C[C@]2(C)C[C@@H]3OC(=O)[C@](C)(O)[C@H]3C[C@@H]12 | / | 40* | 91* | 19 | 24 | 5 | 11 | 98*
COc1cccc(-n2nnnc2SCC(=O)Nc2ccccc2OC)c1 | 5 | 11 | 11 | -3 | -5 | 16 | / | /
C[C@]12C=CC(=O)C=C1CC[C@@H]1[C@@H]2C(=O)C[C@@]2(C)[C@H]1CC[C@]2(O)C(=O)COC(=O)CCC(=O)O | -6 | 10 | -23 | -7 | 2 | 0 | / | /
O=C(O)C1CC(c2ccccc2)=Nc2ccccc2S1 (stereo not given) | -45 | -265 | -160 | -5 | 2 | 11 | / | /
Cc1cc(C)cc(OCC(=O)NCC2CCCO2)c1 (stereo not given) | 9 | 52* | 45 | 5 | 0 | 13 | 69* | 70*
Cc1ccc(-c2nc3ncccc3o2)cc1NC(=O)c1ccc([N+](=O)[O-])o1 | 82* | 54* | 57* | -7 | 1 | 11 | -7 | 102*
COc1cccc(/C=N/NC(=O)CNC(=O)COc2ccccc2)c1O | 21 | 8 | 43 | 3 | 10 | -14 | / | /
O=C(Nc1ccc(N2CCN(C(=O)c3ccccc3)CC2)cc1)c1ccc([N+](=O)[O-])o1 | 91* | 90* | 103* | 5 | -72* | 84* | 88* | 105*
O=C(OCC(=O)c1c[nH]c2ccccc12)c1cc(S(=O)(=O)N2CCOCC2)ccc1F | 22 | 42* | 12 | 6 | -16 | -2 | 16 | 72*
O=C(CSc1nnc(-c2ccc(Br)cc2)o1)Nc1cccc(C(=O)O)c1 | 88* | 63* | 24 | 1 | 18 | -4 | 63* | -98
CCOc1ccc(C(O)(CCC(C)C)C(CN2CCOCC2)c2ccccc2)cc1 (stereo not given) | -5 | 18 | 18 | -5 | -8 | 7 | / | /
O=C(O)CN1C(=O)C2(OCCO2)c2cc(Br)ccc21 | 2 | 17 | 5 | -1 | 4 | 8 | / | /
Cc1ccc(-c2[nH]c3ccccc3c2SCCNC(=O)c2ccc(S(=O)(=O)N3CCOCC3)cc2)cc1 | / | 36* | 16 | -5 | -8 | 18 | -2 | 49
CSc1nnc(-c2sc3cc(C(F)(F)F)cnc3c2-c2ccccc2)n1C | 32 | 41* | 27 | 4 | -3 | 16 | 12 | 55*
CN(C)c1ccc(C(=S)NCc2ccco2)cc1 | 15 | 52* | 38 | 1 | 6 | -10 | -13 | -47
CC(C)c1cccc(O)c(=O)c1 | / | 5 | 48 | 10 | -4 | 17 | / | / | Mdm2 MdmX conf=97*
CC(C)[C@@H]1CN=C(N)N1C[C@@H]1CCCN1C[C@H](C)N1C[C@@H](Cc2ccccc2)N(CCc2ccc(Cl)c(Cl)c2)C1=N | -2 | -5 | -3 | 19 | 8 | 5 | / | /
NS(=O)(=O)c1ccc(CCN2C(=O)/C(=C\c3ccc(Cl)cc3)SC2=S)cc1 | -7 | 42* | 83* | 4 | 11 | 0 | / | / | Mdm2 MdmX conf=103*
SMILES | MITF TRPM1 inh | HIF-2a block | Peg3 promoter | ABHD5 PLIN5 PPI | KKLEB tox | CF NFkB block | HIF-2a conf | HIF-1a counter | others
CC(C)Nc1nnc(SC(C)C(=O)NCc2ccc3c(c2)OCO3)s1 (stereo not given) | 1 | 13 | 9 | 4 | 0 | -8 | / | /
O=C(N/N=C/c1cccs1)C(=O)Nc1cccc(Cl)c1 | -9 | -105 | -71 | 0 | 4 | -14 | / | /
CS(=O)(=O)c1ccc(Nc2nc(C(N)COCc3ccccc3)cs2)cc1 (stereo not given) | / | 9 | 10 | 3 | -23 | -16 | / | /
Cc1cnc(C(=O)OCC(=O)N2C(C)CCCC2C)cn1 (stereo not given) | -9 | 2 | 0 | -6 | -8 | 17 | / | /
CC(=O)Nc1ccc(Nc2cc(N3CCOCC3)c3nonc3c2[N+](=O)[O-])cc1 | 13 | 42* | 14 | -6 | -10 | -3 | 5 | 76*
Cc1cccc(C(=O)O/N=C(\N)Cc2ccc([N+](=O)[O-])cc2)c1 | 5 | -7 | 3 | -9 | 3 | -13 | / | /
Nc1ccc(-c2nnn(CC(=O)N3CCCCC3)n2)cc1 | -1 | 49* | -3 | 3 | -2 | 5 | 48* | 18
CC(C)N(c1ccccc1)c1ccc(NC(=O)CCl)cc1 | 50 | 82* | 91* | 1 | -86* | 82* | 62* | 100* | Mdm2 MdmX conf=102*
O=C(Nc1ccc(Cn2cccn2)cc1)c1ccc(COc2ccc(Br)cc2)cc1 | 1 | 7 | 17 | -10 | 7 | -3 | / | /
COc1ccc(CNC[C@@H](CCCCN(C)Cc2ccc(OC)cc2)N2C[C@H](c3ccccc3)N(CCc3ccc(Cl)c(Cl)c3)C(=O)C2=O)cc1 | 96* | 97* | 98* | 32* | -95* | 62* | / | / | Mdm2 MdmX conf=103*
Cc1c(C)c2ccc(OCc3ccc(C(=O)O)o3)c(C)c2oc1=O | 23 | 50* | -41 | 6 | -4 | 11 | 5 | -38
COc1cc(C(Nc2ccccn2)c2ccc3ccc(C)nc3c2O)cc(OC)c1O (stereo not given) | 28 | 94* | 102* | 14 | -34 | 74* | / | / | Mdm2 MdmX conf=102*
CCc1nnc(SCC(=O)Nc2nc(C)c(C(=O)N(C)C)s2)n1CC | -4 | 8 | 17 | -2 | 12 | 12 | / | /
CC(=O)n1cc(N(C(=O)CCl)c2ccc(Cl)cc2)c2ccccc21 | / | 83* | 108* | 10 | -94* | 98* | 98* | 108*
CC(C)C[C@@H](CN1CCCC1CN1C(=S)NC[C@@H]1Cc1ccccc1)N1C[C@H](Cc2ccc(O)cc2)N(CCc2ccccc2)C1=S (stereo not given in full) | / | -10 | / | 4 | / | / | / | /
O=C(Nc1ccc(OC(F)(F)F)cc1)N1CCN(c2ccnc3cc(Cl)ccc23)CC1 | 15 | 43* | 26 | -7 | -7 | 3 | 11 | 45
